This passage reports Potency results from PubChem BioAssay (Tox21).

Inconclusive results are not listed. Some structures have more than one record in an assay (separate samples or runs), and their calls can disagree. The source made the active and inactive calls. Unless noted, calls come from the whole dose curve.

The target of test [1] is Gonadotropin-releasing hormone receptor (Homo sapiens) (UniProt P30968). As to the kind of experiment: Human gonadotropin-releasing hormone receptor (GnRHR) small molecule agonists, calcium flux assay in GnRHR-HEK293 cells (AID 1920063). Note: nearly all actives have a fitted effect of over 35% in size. The gist of the method:
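Intracellular calcium rise is the read-out: engineered human GnRHR HEK293 cells, dye-loaded, are exposed to DMSO-dissolved compounds and fluorescence at Ex/Em 480/540 is tracked for 3 min.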

In test [2] the target is KiSS-1 receptor (Homo sapiens) (UniProt Q969F8). Kind of test: Human kisspeptin (KISS1R) small molecule agonists, calcium flux assay in KISS1R-HEK293 cells (AID 1920064; active = well fitted activation curve with a large enough effect in the repeat runs). The gist of the method: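 Concentration-response testing used 15 concentrations in triplicate on human KISS1R-expressing HEK293 cells. Calcium-dependent fluorescence (Ex/Em 480/540) was followed kinetically for 3 min after compound transfer.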

Test [3] can be described thus: G protein-coupled receptor (GPCR) small molecule agonists, calcium flux assay: HEK293 wild type cell line counter screen (AID 1920065). The gist of the method: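 Fluorescence intensity signals activation. After overnight (18 h) culture and a 1 h calcium dye load at 37 C, compounds are added by pin tool and the plate read at 480/540 nm for 3 min in 1 s steps.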
Test [4] is described as follows: p53 small molecule agonists, cell-based qHTS assay with human liver microsomes (AID 1963577).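 Note: p53 response element beta-lactamase reporter cells with liver microsomes plus NADPH.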 The gist of the method: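 Reporter activation was measured by LiveBLAzer fluorescence intensity in p53RE-bla cells, which had been exposed to compounds for 16 h at 37 C alongside 0.5 mg/mL human liver microsomes and 0.5 mg/mL NADPH (final concentrations).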
Test [5] is described as follows: p53 small molecule agonists, cell-based qHTS assay with rat liver microsomes (AID 1963578). The gist of the method:
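Compound in DMSO added to p53RE-bla cells 5 h post-plating; rat microsomes/NADPH 0.5 mg/mL final; 16 h, 37 C; LiveBLAzer 2 h RT.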

Test [6] in a line: p53 small molecule agonists, cell-based qHTS assay with human liver microsomes: qHTS cell viability counter screen (AID 1963579). Note: nearly all actives have a fitted effect of over 45% in size. The gist of the method: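 HLM-supplemented (0.5 mg/mL final) and NADPH-supplemented (0.5 mg/mL final) p53RE-bla cultures, 4,000 cells per well, were dosed with compounds in DMSO for 16 h at 37 C; luminescent ATP detection (CellTiter-Glo, 30 min, room temperature) quantified surviving cells.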

Test [7] in a line: p53 small molecule agonists, cell-based qHTS assay with rat liver microsomes: qHTS cell viability counter screen (AID 1963580). Note: nearly all actives have a fitted effect of over 45% in size. The gist of the method: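 Rat liver microsome (0.5 mg/mL final) and NADPH (0.5 mg/mL final) co-incubation with compounds for 16 h at 37 C on HCT-116 p53RE-bla cells; cytotoxicity taken from intracellular ATP luminescence.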
Test [8] in a line: p53 small molecule agonists, cell-based qHTS assay: qHTS cell viability counter screen (AID 1963581). Note: nearly all actives have a fitted effect of over 45% in size. The gist of the method:
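Luminescence from CellTiter-Glo, reflecting ATP content, serves as the cytotoxicity measure; it is taken after the 2 h reporter substrate step in HCT-116 p53RE-bla cells dosed for 16 h at 37 C.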

Test [9] is described as follows: p53 small molecule agonists, cell-based qHTS assay (AID 1963582; active = well fitted activation curve with a large enough effect in the signal ratio in the repeat runs, not every such curve was filed as active; the % refers to the signal ratio). The gist of the method:
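After plating, p53RE-bla cells sat 5 h in the incubator; compounds or DMSO vehicle were pinned in; a 16 h incubation at 37 C followed; FRET substrate was added and, 2 h later at RT, fluorescence was measured.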

Test [10] addresses 5-hydroxytryptamine receptor 2A (Homo sapiens) (UniProt P28223). Kind of test: 5-hydroxytryptamine receptor 2A (HTR2A) small molecule antagonists, cell-based qHTS assay (AID 1963586). Note: nearly all actives have a fitted effect of over 45% in size. The gist of the method:
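CHO cells stably expressing human HTR2A were plated for 18 h at 37 C, then loaded with calcium dye for 1 h. Compounds were preincubated 5 min at room temperature before DOI (4 nM solution) was added. Kinetic fluorescence was read for 3 min.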

Test [11] has the same target. As to the kind of experiment: 5-hydroxytryptamine receptor 2A (HTR2A) small molecule agonists, cell-based qHTS assay (AID 1963587). Note: nearly all actives have a fitted effect of over 30% in size. Note: potency is the fitted concentration of half-maximal effect. The gist of the method:
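Kinetic calcium-flux fluorescence (2 min, 1 sec intervals) after compound addition in agonist mode. HTR2A-CHO cells were cultured 18 h, then dye-loaded 1 h at 37 C.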

Test [12] has as its target Muscarinic acetylcholine receptor M1 (Homo sapiens) (UniProt P11229). Kind of test: Cholinergic receptor muscarinic 1 (CHRM1) small molecule antagonists, cell-based qHTS assay (AID 1963588). Note: nearly all actives have a fitted effect of over 40% in size. The gist of the method:
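Compounds were tested at 15 concentrations in three independent runs. Dye-loaded CHRM1-CHO cells were exposed 5 min at room temperature before stimulation by acetylcholine added at 50nM. Intracellular calcium was read kinetically on FDSS for 3 min.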

Test [13] has the same target. As to the kind of experiment: Cholinergic receptor muscarinic 1 (CHRM1) small molecule agonists, cell-based qHTS assay (AID 1963589). Note: nearly all actives have a fitted effect of over 35% in size. The gist of the method:
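Fluorescent calcium dye reports M1 activation in stably transfected CHO cells. Compounds, 15 concentrations, added after 1 h dye loading at 37 C; kinetic reading at 1 sec intervals.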

A short description of test [14]: cAMP Responsive Elements (CRE) small molecule agonists, cell-based qHTS assay (AID 1963590). The gist of the method: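 Compound exposure lasted 3 h at 37 C/5% CO2 in CRE-bla HEK 293T cells grown in assay medium with 10% dialyzed FBS and 25 mM HEPES. Reporter signal came from LiveBLAzer B/G FRET substrate, 2 h, room temperature.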
A short description of test [15]: cAMP Responsive Elements (CRE) small molecule antagonists, cell-based qHTS assay (AID 1963591; active = well fitted inhibition curve with a large enough effect in the signal ratio in the repeat runs, not every such curve was filed as active; the % refers to the signal ratio). The gist of the method:
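Stimulation used NKH477 at a final 0.25 uM for 3 h in compound-treated CRE-bla HEK293T cells, seeded 18 h beforehand. Reporter activity was measured with LiveBLAzer B/G FRET substrate after 2 h at room temperature.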

The target of test [16] is Beta-2 adrenergic receptor (Homo sapiens) (UniProt P07550). As to the kind of experiment: Adrenergic beta2 receptor (ADRB2) small molecule antagonists, cell-based qHTS assay (AID 1963592). Note: series mostly up to about 92 µM; nearly all actives have a fitted effect of over 50% in size. The gist of the method:
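Assay format: CHO-ADRB2 cells, 18-20hr seeding at 37C/5% CO2, then compound plus 1nM isoproterenol agonist mix for 0.5hr RT. Homogeneous time-resolved fluorescence cAMP detection after 1hr, expressed as 665/615 nm ratio.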

Test [17] addresses D(2) dopamine receptor (Homo sapiens) (UniProt P14416). Kind of test: Dopamine D2 receptor (DRD2) small molecule agonists, cell-based qHTS assay (AID 1963594). Note: nearly all actives have a fitted effect of over 35% in size. The gist of the method: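 cAMP accumulation in DRD2-HEK293 cells measured by HTRF after 1 h detection; compounds added 10 min before NKH477 (200nM […]) forskolin-analogue stimulation, 30 min at room temperature, with Ro20-1724 present at 0.1 mM final.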

Test [18] shares this target. As to the kind of experiment: Dopamine D2 receptor (DRD2) small molecule antagonists, cell-based qHTS assay (AID 1963595; active = well fitted inhibition curve with a large enough effect in the signal ratio in the repeat runs, with a control signal flat; the % refers to the signal ratio). The gist of the method:
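In this cell-based antagonist screen, compounds act for 10 min at room temperature before a 30 min challenge with 12 nM quinpirole and 200 nM NKH477. cAMP is quantified by HTRF competition in DRD2-HEK293 cells containing 0.1 mM Ro20-1724.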

The nature of test [19]: Nuclear factor erythroid 2-related factor 2/antioxidant responsive element (Nrf2/ARE) small molecule agonists: luciferase reporter gene qHTS assay in human keratinocytes (AID 1919969). Note: nearly all actives have a fitted effect of over 35% in size.
Test [20] deals with Beta-2 adrenergic receptor (Homo sapiens) (UniProt P07550). As to the kind of experiment: Adrenergic beta2 receptor (ADRB2) small molecule agonists, cell-based qHTS assay (AID 1963593).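 Note: CHO cells stably overexpressing human ADRB2.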 The gist of the method: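 CHO cells stably over-expressing ADRB2 were plated overnight at 37C, then dosed with compounds plus a stimulation mix containing 100uM IBMX and 25uM Ro-20-1724 for 0.5hr at room temperature. cAMP was measured by HTRF competition, 1hr.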
Sequence of Beta-2 adrenergic receptor (Homo sapiens) (P07550 whole entry, looked up): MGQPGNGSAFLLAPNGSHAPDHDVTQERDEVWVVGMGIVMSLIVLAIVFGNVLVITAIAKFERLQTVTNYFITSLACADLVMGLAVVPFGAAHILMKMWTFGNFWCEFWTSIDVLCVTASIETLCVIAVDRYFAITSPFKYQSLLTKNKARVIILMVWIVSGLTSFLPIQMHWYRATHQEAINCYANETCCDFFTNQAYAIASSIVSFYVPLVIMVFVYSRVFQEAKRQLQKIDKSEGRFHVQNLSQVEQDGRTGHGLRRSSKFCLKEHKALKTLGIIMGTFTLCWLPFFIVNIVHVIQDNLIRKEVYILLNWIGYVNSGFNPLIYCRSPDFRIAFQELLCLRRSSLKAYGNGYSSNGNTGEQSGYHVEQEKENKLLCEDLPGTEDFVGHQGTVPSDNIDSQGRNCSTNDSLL

Sequence of Gonadotropin-releasing hormone receptor (Homo sapiens) (P30968 whole entry, looked up): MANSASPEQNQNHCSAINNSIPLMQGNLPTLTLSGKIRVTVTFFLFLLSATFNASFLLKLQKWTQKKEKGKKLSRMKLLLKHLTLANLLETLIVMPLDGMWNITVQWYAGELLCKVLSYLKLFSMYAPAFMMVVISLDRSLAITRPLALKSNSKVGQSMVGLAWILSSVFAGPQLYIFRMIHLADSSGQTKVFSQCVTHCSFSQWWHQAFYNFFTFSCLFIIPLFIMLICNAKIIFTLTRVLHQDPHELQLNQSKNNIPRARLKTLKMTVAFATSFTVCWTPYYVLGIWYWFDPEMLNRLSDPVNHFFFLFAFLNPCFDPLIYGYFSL
Sequence of 5-hydroxytryptamine receptor 2A (Homo sapiens) (P28223 whole entry, looked up): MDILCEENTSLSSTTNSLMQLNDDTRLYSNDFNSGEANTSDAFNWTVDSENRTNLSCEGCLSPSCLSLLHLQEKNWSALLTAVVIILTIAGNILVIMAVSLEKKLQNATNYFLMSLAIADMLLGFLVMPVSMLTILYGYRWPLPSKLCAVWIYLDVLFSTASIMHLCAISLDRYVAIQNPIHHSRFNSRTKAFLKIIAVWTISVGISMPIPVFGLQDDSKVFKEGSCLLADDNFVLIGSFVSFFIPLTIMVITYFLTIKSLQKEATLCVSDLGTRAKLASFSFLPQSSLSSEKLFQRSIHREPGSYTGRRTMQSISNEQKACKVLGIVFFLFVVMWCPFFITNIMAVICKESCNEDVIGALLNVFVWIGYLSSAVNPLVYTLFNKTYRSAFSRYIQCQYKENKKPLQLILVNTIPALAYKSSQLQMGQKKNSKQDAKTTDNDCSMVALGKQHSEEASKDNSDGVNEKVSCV
Sequence of KiSS-1 receptor (Homo sapiens) (Q969F8 whole entry, looked up): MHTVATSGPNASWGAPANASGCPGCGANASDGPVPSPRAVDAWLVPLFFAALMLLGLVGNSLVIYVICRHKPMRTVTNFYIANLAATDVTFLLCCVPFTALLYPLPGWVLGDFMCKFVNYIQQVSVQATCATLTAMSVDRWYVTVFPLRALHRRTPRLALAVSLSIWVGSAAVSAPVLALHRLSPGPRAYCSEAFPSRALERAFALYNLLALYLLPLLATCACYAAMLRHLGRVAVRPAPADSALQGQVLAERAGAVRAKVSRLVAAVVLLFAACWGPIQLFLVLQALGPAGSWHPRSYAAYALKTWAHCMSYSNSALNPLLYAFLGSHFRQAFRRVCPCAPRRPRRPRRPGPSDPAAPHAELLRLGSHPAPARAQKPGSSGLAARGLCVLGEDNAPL
Sequence of D(2) dopamine receptor (Homo sapiens) (P14416 whole entry, looked up): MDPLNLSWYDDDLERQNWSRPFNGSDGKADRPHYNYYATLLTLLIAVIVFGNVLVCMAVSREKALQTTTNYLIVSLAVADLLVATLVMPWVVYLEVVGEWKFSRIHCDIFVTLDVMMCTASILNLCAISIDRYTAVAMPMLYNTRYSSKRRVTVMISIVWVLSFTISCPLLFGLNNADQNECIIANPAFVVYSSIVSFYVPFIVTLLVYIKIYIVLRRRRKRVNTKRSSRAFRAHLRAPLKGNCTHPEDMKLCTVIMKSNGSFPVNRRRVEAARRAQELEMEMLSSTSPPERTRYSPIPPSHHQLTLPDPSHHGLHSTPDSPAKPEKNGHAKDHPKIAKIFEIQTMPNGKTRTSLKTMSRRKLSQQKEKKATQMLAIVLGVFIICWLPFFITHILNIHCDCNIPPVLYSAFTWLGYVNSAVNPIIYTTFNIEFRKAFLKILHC
Sequence of Muscarinic acetylcholine receptor M1 (Homo sapiens) (P11229 whole entry, looked up): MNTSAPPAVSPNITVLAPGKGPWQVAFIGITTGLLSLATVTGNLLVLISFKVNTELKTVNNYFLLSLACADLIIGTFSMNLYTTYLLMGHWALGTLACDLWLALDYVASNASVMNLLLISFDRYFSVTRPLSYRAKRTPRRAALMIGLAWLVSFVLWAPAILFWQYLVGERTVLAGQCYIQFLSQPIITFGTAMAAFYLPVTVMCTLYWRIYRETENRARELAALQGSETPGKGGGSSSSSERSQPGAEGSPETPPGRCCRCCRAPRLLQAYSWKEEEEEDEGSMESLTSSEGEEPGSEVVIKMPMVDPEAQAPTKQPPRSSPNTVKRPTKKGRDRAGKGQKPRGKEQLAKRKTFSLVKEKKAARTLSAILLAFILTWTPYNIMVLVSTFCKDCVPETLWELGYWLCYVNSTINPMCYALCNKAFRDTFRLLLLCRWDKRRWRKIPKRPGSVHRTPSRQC

For `CCC[CH2][Sn]([Cl])([Cl])[Cl]`, the Potency result in test [1], in test [2], in test [3], in test [4], in test [5] and in test [6] was “inactive” in each case. In addition, the Potency entry in test [7], in test [8], in [9], in test [10], in test [11] and in test [12] was “inactive” each time. Further, the Potency entry in test [13], in [14], in [15], in test [16], in test [17] and in test [18] was “inactive” in each case.
As to `NC(=S)c1c(Cl)cccc1Cl`, the Potency entry in test [19], in test [1], in test [2], in test [4], in test [5] and in [6] was “inactive” throughout. The Potency entry in test [7], in test [8], in test [9], in [11], in [12] and in test [13] was “inactive” in each case. Besides, the Potency result in [14], in test [15], in test [16], in [17] and in [18] was “inactive” each time.
`CC(=NC#N)N(C)Cc1ccc(Cl)nc1`: the Potency entry in test [19], in test [2], in test [3], in test [4], in test [5] and in test [6] was “inactive” each time. Moreover, the Potency result in test [7], in test [8], in [9], in [11], in [12] and in [13] was “inactive” throughout. Moreover, the Potency entry in [14], in test [15], in test [16], in test [20], in test [17] and in [18] was “inactive” each time.
With `CC(C)COC(=O)c1ccccc1C(=O)OCC(C)C`, the Potency result in test [19], in [2], in test [3], in test [6], in test [7] and in [8] was “inactive” in each case. Also, the Potency entry in test [10], in [12], in test [13], in test [14], in [15] and in [16] was “inactive” in each case. In addition, the Potency entry in [20] and in test [18] was “inactive” in each case. Besides, the Potency in [11] was 5.5 µM (active) and inactive.
As for `CCOc1nc(F)cc2nc(S(=O)(=O)Nc3c(Cl)cccc3Cl)nn12`, the Potency result in test [19], in [2], in test [3], in test [4], in [5] and in [7] was “inactive” in each case. For the same molecule, the Potency entry in test [9], in [10], in [13], in test [14], in [15] and in test [16] was “inactive” each time. In test [17], the Potency entry was “inactive”.
Take `CCOC(=O)CC(SP(=S)(OC)OC)C(=O)OCC` (configuration not stated): the Potency result in test [1], in test [3], in test [4], in test [6], in test [7] and in test [8] was “inactive” each time. Also, the Potency entry in test [9], in [10], in [11], in test [12], in test [13] and in test [14] was “inactive” throughout. In addition, the Potency result in test [16], in test [20] and in test [18] was “inactive” in each case.
In the case of `Cl`, the Potency result in test [1], in test [2], in [3], in test [6], in test [7] and in test [8] was “inactive” in each case. Moreover, the Potency entry in test [10], in test [11], in test [12], in test [13], in test [14] and in test [15] was “inactive” each time. For the same molecule, the Potency result in [16], in test [20], in test [17] and in test [18] was “inactive” each time.
